Results published in PubChem BioAssay AID1159580 (chemical genetic matrix, 2015).
Values joined by “and” are separate entries in the source; they are usually repeats but may differ in a detail not shown here. Equal values may be shown once. In all, about 5,500 compounds went through this assay and about 2,000 (36%) were called active. Another 18% or so got no clear call; they are omitted. Rule as the data show it: active = normalized growth mostly below about 0.91 (no sharp cut-off); inconclusive = no clear call, values can overlap the other calls; inactive = mostly above about 0.92. Some of the results follow.

Assay: chemical genetic growth profiling, strain panel (AID 1159580);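 also: tested at 20 µM; growth read once vehicle control cultures reached saturation at 30 °C; 1 = growth at the plate median or of vehicle wells; lower values mean less growth of the strain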
Settings: S. cerevisiae deletion strains, growth OD

Measured: normalized growth

CCC(=O)OC1[C@@H]2CC3=C4CC(=O)O[C@@H](c5ccoc5)[C@]4(C)CCC3[C@@](C)(C2=O)[C@@H](CC(=O)OC)C1(C)C (stereo partly specified)
inactive: locus YAL021C, strain ccr4, active compounds read low 1.03 | locus YAL026C, strain drs2, active compounds read low 0.973 | locus YAL030W, strain snc1, active compounds read low 0.998 | locus YBL061C, strain skt5, active compounds read low 0.992 | locus YBR009C, strain hhf1, active compounds read low 0.992 | locus YBR021W, strain FUR4, active compounds read low 1.01 | locus YBR023C, strain chs3, active compounds read low 0.995 | locus YBR171W, strain sec66, active compounds read low 0.983 | locus YBR229C, strain ROT2, active compounds read low 1 | locus YBR231C, strain swc5, active compounds read low 0.989 | locus YBR279W, strain paf1, active compounds read low 0.999 | locus YCL011C, strain gbp2, active compounds read low 1.01 | locus YCL016C, strain dcc1, active compounds read low 1.01 | locus YCL029C, strain bik1, active compounds read low 1.02 | locus YCL061C, strain MRC1, active compounds read low 0.998 | locus YCL069W, strain vba3, active compounds read low 0.995 | locus YCR088W, strain abp1, active compounds read low 0.996 | locus YDL005C, strain med2, active compounds read low 0.978 | locus YDL035C, strain GPR1, active compounds read low 1 | locus YDL040C, strain nat1, active compounds read low 0.976 | locus YDL074C, strain BRE1, active compounds read low 1.01 | locus YDL101C, strain DUN1, active compounds read low 1 | locus YDL185W, strain tfp1, active compounds read low 1.02 | locus YDL192W, strain arf1, active compounds read low 1.01 | locus YDR001C, strain nth1, active compounds read low 0.992 | locus YDR069C, strain doa4, active compounds read low 0.982 | locus YDR101C, strain arx1, active compounds read low 1.02 | locus YDR137W, strain rgp1, active compounds read low 0.901 | locus YDR159W, strain sac3, active compounds read low 0.991 | locus YDR162C, strain NBP2, active compounds read low 0.999 | locus YDR195W, strain ref2 0.984 | locus YDR297W, strain sur2, active compounds read low 0.994 | locus YDR318W, strain mcm21, active compounds read low 1.01 | locus YDR334W, strain swr1, active compounds read low 0.982 | locus YDR335W, strain msn5, active compounds read low 0.996 | locus YDR388W, active compounds read low 1.01 | locus YDR392W, strain spt3, active compounds read low 0.837 | locus YDR502C, strain sam2, active compounds read low 1.02 | locus YEL003W, strain gim4, active compounds read low 0.989 | locus YEL037C, strain rad23, active compounds read low 0.984 | locus YEL061C, strain CIN8 (second series), active compounds read low 0.986 | locus YEL061C, strain CIN8, active compounds read low 0.992 | locus YER015W, strain faa2, active compounds read low 1 | locus YER016W, strain bim1, active compounds read low 0.991 | locus YER110C, active compounds read low 1.02 | locus YER111C, strain swi4, active compounds read low 0.977 | locus YER155C, strain BEM2 (second series), active compounds read low 1 | locus YER155C, strain BEM2, active compounds read low 0.998 | locus YER167W, strain BCK2, active compounds read low 0.994 | locus YFR010W, strain ubp6, active compounds read low 0.984 | locus YGL078C, strain dbp3, active compounds read low 1 | locus YGL086W, strain mad1, active compounds read low 1 | locus YGL167C, strain pmr1, active compounds read low 0.989 | locus YGL173C, strain kem1, active compounds read low 0.979 | locus YGL227W, strain vid30, active compounds read low 0.988 | locus YGL240W, strain doc1, active compounds read low 0.99 | locus YGL248W, strain PDE1, active compounds read low 1 | locus YGL253W, strain hxk2, active compounds read low 0.954 | locus YGR135W, strain pre9, active compounds read low 1.02 | locus YGR252W, strain gcn5, active compounds read low 1.05 | locus YHR013C, strain ard1, active compounds read low 0.966 | locus YHR027C, strain rpn1, active compounds read low 0.988 | locus YHR030C, strain SLT2, active compounds read low 1 and 0.969 | locus YHR079C, strain IRE1 (second series), active compounds read low 1.01 | locus YHR079C, strain IRE1, active compounds read low 0.987 | locus YHR094C, strain hxt1, active compounds read low 1.01 | locus YHR129C, strain ARP1, active compounds read low 1 | locus YHR142W, strain chs7, active compounds read low 1.01 | locus YHR200W, strain rpn10, active compounds read low 1.02 | locus YIL066C, strain RNR3, active compounds read low 0.999 | locus YIL073C, strain SPO22, active compounds read low 1.05 | locus YIL125W, strain kgd1, active compounds read low 1.01 | locus YIR030C, strain dcg1, active compounds read low 1.01 | locus YJL092W, strain hpr5, active compounds read low 0.995 | locus YJL095W, strain BCK1 (second series), active compounds read low 0.995 | locus YJL095W, strain BCK1, active compounds read low 0.992 and 0.999 | locus YJL115W, strain asf1, active compounds read low 0.989 | locus YJL129C, strain trk1, active compounds read low 0.974 | locus YJL134W, strain LCB3, active compounds read low 0.998 | locus YJL154C, strain vps35, active compounds read low 0.996 | locus YJL164C, strain tpk1, active compounds read low 1.01 | locus YJL166W, strain qcr8, active compounds read low 1 | locus YJL168C, strain set2, active compounds read low 1 | locus YJL187C, strain SWE1 (second series), active compounds read low 1.01 | locus YJL187C, strain SWE1, active compounds read low 0.998 | locus YJR043C, strain POL32, active compounds read low 1.02
